High-throughput results deposited in PubChem BioAssay by National Center for Advancing Translational Sciences (NCATS).
Pf growth 48h: inhibits P. falciparum growth in the first generation, 48 h; P. falciparum luciferase growth in erythrocytes, 48 h; 310,000 compounds, 5.9% hits; Potency, µM (doses to about 28.7 µM), for the others: top-dose activity change, negative = inhibition, most hits filed as inhibitors; note: potency is the fitted concentration of half-maximal effect; % is set by controls: 0 for no effect and ±100 for the full control effect
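First compound was added to culture medium, then infected red cells at 0.1% parasitemia and 2% hematocrit (final). After incubation at 37 C under 5% CO2, luciferase detection reagent was dispensed and light output recorded.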
Pf growth 96h: P. falciparum growth inhibition at 96 hours; AID 504834; Potency, µM (doses to about 28.7 µM), without a hit: at the top dose activity change, negative = inhibition, most hits filed as inhibitors; P. falciparum luciferase reporter growth, 96 h; 320,000 compounds, 6.9% hits; note: potency is the fitted concentration of half-maximal effect; % is set by controls: 0 for no effect and ±100 for the full control effect
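Delayed-death screen, second-generation endpoint: infected erythrocytes, 2% hematocrit, 0.05% parasitemia final; 96 hours at 37 C, 5% CO2; luciferase detection reagent; luminescence decrease equals reduced growth.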
LmPK inh: inhibitors of Leishmania mexicana pyruvate kinase. purified LmPK, Kinase-Glo ATP luminescence, 1 h. Potency, µM (highest dose often 57.5 µM), for the others: at the highest dose activity change, negative = inhibition, most hits filed as inhibitors. 290,000 compounds, 0.37% hits. AID 1721. Q27686; note: potency is the fitted concentration of half-maximal effect; % is set by controls: 0 for no effect and ±100 for the full control effect
Target sequence (Q27686 whole entry, looked up): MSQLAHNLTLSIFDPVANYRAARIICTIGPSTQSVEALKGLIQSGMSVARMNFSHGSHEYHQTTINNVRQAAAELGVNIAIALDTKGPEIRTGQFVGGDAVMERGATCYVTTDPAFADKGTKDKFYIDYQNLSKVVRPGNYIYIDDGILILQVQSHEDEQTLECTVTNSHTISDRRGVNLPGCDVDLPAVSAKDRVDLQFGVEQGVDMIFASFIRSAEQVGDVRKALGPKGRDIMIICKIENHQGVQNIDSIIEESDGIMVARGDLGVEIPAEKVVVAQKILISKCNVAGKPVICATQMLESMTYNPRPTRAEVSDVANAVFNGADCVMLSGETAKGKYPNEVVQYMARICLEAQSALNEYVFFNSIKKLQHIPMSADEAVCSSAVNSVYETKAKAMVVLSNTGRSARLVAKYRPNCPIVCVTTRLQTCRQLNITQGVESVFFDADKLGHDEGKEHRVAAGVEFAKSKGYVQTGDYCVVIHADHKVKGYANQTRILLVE
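Purified LmPK (0.1 nM) with 0.5 mM PEP and 0.1 mM ADP in imidazole buffer pH 7.2 with MgCl2/KCl, 1 h at room temperature. ATP formed was read by luciferase luminescence and normalized to no-enzyme and uninhibited controls.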
Cycloheximide cs: affects cycloheximide protein synthesis inhibition readout, counter-screen | 300,000 compounds, 12% hits | max response, % | AID 2314 | cell reporter, cycloheximide protein synthesis inhibition counterscreen; in the data active = max response mostly above about 13%, no sharp cut-off; inactive = mostly below about 14%; note: read at 38.3 µM for the half of the compounds with a filed dose; 0% is about no effect
Shiga toxin inh: inhibitors of Shiga toxin in Vero cells. Vero cells, Shiga toxin protein synthesis inhibition reporter. inhibition, % at 38.7 µM. 290,000 compounds, 9.2% hits. AID 2315; in the data active = inhibition mostly above about 28%, no sharp cut-off; inactive = mostly below about 43%; note: 0% is about no effect
An asterisk follows results filed as active; i = inactive; ? = inconclusive; · = not tested or not shown. Only some compounds are listed: those with a hit (about 22% of all), similar ones and a draw of the others. Unless noted, calls come from the whole dose curve; as a rule, active = well fitted inhibition curve with a large enough effect; inconclusive = small, poorly fitted or top-dose-only effect, or another doubt; inactive = no such curve, though single readings can be large or run the other way.

SMILES	Pf growth 48h	Pf growth 96h	LmPK inh	Cycloheximide cs	Shiga toxin inh
Cc1ccc(C(=O)NCCc2ccccn2)cc1S(=O)(=O)N1CCOCC1	-15%	?	2%	9	8
Cc1cccc(N(CC(=O)N2CCCC2)S(C)(=O)=O)c1	-13%	?	1%	4	·
COC(=O)c1ccccc1NC(=O)c1cccc(COc2ccccc2Cl)c1	·	204%	-2%	86*	89*
CCN1Cc2c(/C=C/c3ccccc3)nc3ccc(OC)cc3c2N(c2cccc(Cl)c2)C1	2.1µM*	3.3µM*	-1%	0	-4
Fc1cccc(/C=N/Nc2ccc(Cl)nn2)c1	-17%	133%	-3%	41*	47
CCO[C@H]1OC(C(=O)O)=C[C@@H](C)[C@@H]1CCCO	45%	73%	2%	0	-9
CCOP(=O)(OCC)c1nc(-c2cccc3ccccc23)oc1NCCc1ccc(OC)cc1	15µM*	?	4%	-1	-18
CN1C(=O)/C(=C\C=C2/CCCN2C)N(C)C1=S	33%	12%	-3%	23*	54
O=C(Cn1c(=O)oc2ccccc21)c1ccccc1	21%	40%	-3%	-2	17
CCCc1nnc(SCC(=O)Nc2nccs2)o1	9.3µM*	8%	-6%	-2	-3
O=C(O)CCCC/C=C(\c1ccccc1)c1cccnc1	-14%	1.7µM*	·	·	·
CCOC(=O)c1ccc(NC2OC(=O)c3ccccc32)cc1 (centres undefined)	29%	·	0%	15*	-5
CCOc1ccc2oc(C(=O)N3CCN(c4ccccn4)CC3)c(C)c2c1	-15%	13µM*	-5%	13	-2
CC(Sc1nc2sccc2c(=O)n1-c1ccccc1)C(N)=O (centres undefined)	?	1.7µM*	3%	5	-3
COc1ccccc1-c1nn2c(C3COc4ccccc4O3)nnc2s1 (centres undefined)	14%	3.7µM*	3%	10	6
COc1ccc(CCCc2nnc(SCC(=O)NN)o2)c(C)c1	?	3%	5%	-2	-7
CCOC(=O)N1CCN(C(=O)c2cc(S(=O)(=O)N3CCCC3)cn2C)CC1	48%	-1%	1%	3	-7
O=C(NC1CCCCC1)C(c1ccc2ncccc2c1)N(Cc1ccc2c(c1)OCO2)C(=O)c1cccs1 (centres undefined)	?	5.9µM*	-5%	0	-1
CCOC(=O)c1[nH]c(C(=O)O)c(CCC(=O)OC)c1C	1%	12µM*	1%	1	-5
Cc1cc(=O)[nH]c(SCc2nc3ccccc3s2)n1	-1%	8%	1%	16*	14
CCOc1cc(/C=N/N=C2/NC(=O)C(CC(=O)O)S2)ccc1OCc1ccc(Cl)cc1 (centres undefined)	82%	23%	13µM*	-3	-1
CCOc1ccc(C(=O)NC(=S)Nc2ccccc2N2CCC(C)CC2)cc1[N+](=O)[O-]	?	·	12%	-2	-9
CCO/C(C)=C1/SC(=S)NC1=O	22%	10%	1%	1	-13
CCOCCCN(C(=O)c1snc(C(N)=O)c1N)C(C(=O)NC1CCCC1)c1ccc(O)cc1 (centres undefined)	-3%	?	-7%	-6	-4
COc1ccc(NC(=O)c2ccc(Cl)c(S(=O)(=O)N3CCc4ccccc4C3)c2)cn1	1.9µM*	·	0%	-2	30
SMILES	Pf growth 48h	Pf growth 96h	LmPK inh	Cycloheximide cs	Shiga toxin inh
N#Cc1c(-c2ccc3c(c2)OCO3)csc1N	54%	34%	-2%	28*	83*
CCOC(=O)c1c(NC(=O)CSc2nc3ccccc3[nH]2)sc2c1CC(C)(C)NC2(C)C	10µM*	7.4µM*	·	·	·
O=C(Nc1nccs1)c1cc(Cl)nc2ccccc12	38%	21%	2%	-1	-2
CC(=O)Nc1ccc(S(=O)(=O)NC(C)C(=O)NCCc2ccc(F)cc2)cc1 (centres undefined)	7%	0%	6%	-2	-10
O=C(CNC(=O)c1ccc(Cl)cc1)NCCCn1ccnc1	10µM*	?	5%	-3	32
COc1ccc(S(=O)(=O)N2CCc3ccccc32)cc1C(=O)N1CCOCC1	?	-19%	·	·	·
O=C(COc1cc2oc(=O)c3c(c2cc1Cl)CCC3)NCCCn1ccnc1	-3%	?	-4%	-4	-1
COc1ccc(OC)c2nc(-c3ccncc3)ccc12	?	12%	1%	15*	9
CCOc1ccccc1NC(=O)Cn1c(=O)oc2cc(Cl)ccc21	-14%	16%	7%	-2	-12
CC(=O)c1cccc(NC(=O)Nc2ccc3c(c2)N(C)C(=O)CS3)c1	?	-8%	7%	-1	-6
CC1=C(C(=O)Nc2ccccc2)C(c2coc3ccccc3c2=O)C2=C(CCCC2=O)N1 (centres undefined)	-14%	-10%	-5%	-4	-8
c1ccc(-n2ncc3c(NCCN4CCCCC4)ncnc32)cc1	122%	393%	-2%	52*	66*
COc1ccc(C(O)P(=O)(OCC(C)C)c2ccc(N(C)C)cc2)c(OC)c1 (centres undefined)	?	?	-6%	-3	-17
Cc1nc(NC(=O)c2c(-c3ccccc3Cl)noc2C)sc1C	?	?	-3%	15	21
Cc1cccc2nc(CSc3nc4ccccc4[nH]3)cn12	15%	18%	-3%	13	24
CCOc1ccc(/C=N/Nc2ccc(Cl)nn2)c(O)c1	1.3µM*	?	1%	7	58*
Cn1cc(S(=O)(=O)N2CCOCC2)cc1C(=O)NCCc1ccccc1	-6%	66%	-1%	-3	9
C/C(=N\N=c1/sc2ccccc2n1C)c1ccccn1	138%	103%	-1%	78*	69*
O=[N+]([O-])c1ccc(Nc2ccc(F)cc2)nc1	40%	29%	2%	15*	32*
COc1cc(OC)c(NC(=O)CCCn2c(=O)oc3ccccc32)cc1Cl	24%	-5%	0%	-2	-14
